# Screens (PubChem)
# In the library only some 6.7% were active in any assay of this set; here they are far more common.
# KB-3-1 tox: KB-3-1 parental cell cytotoxicity; Potency, µM (doses to about 46.1 µM), most hits filed as cytotoxic; 1.4% of 400,000 active; AID 1347075; KB-3-1 viability, CellTiter-Glo ATP luminescence, 72 h; note: % is set by controls: 0 for no effect and ±100 for the full control effect; nearly all actives have a fitted effect of over 60% in size
#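 Cells are dispensed, compounds pinned in, plates held at 37 °C for 72 h, then CellTiter-Glo is added and luminescence read after 10 minutes. Cell line: parental KB-3-1 in phenol-red-free DMEM, 10% FBS.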
# SW480 rerep: DNA re-replication induction in SW480 cells | Potency, µM (series often up to 46.1 µM), without a hit: top-dose re-replication activation, most hits filed as activators | 1.8% of 340,000 active | SW480 DNA re-replication, Hoechst DNA content imaging, 48 h | AID 624297; note: % of control where 0% means no effect; nearly all actives have a fitted effect of over 55% in size
#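 Treated cells incubate 48 hr (37 C, 5% CO2), are stained 40 min with Hoechst, and nuclear fluorescence is enumerated; a rise in nuclei with high DNA signal marks re-replication.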
# PINK1 expr mod: PINK1 expression modulation; PINK1 immunofluorescence, high-content cytometry, 24 h; Potency, µM (doses to about 76.6 µM), inactives show at the highest dose activation (PINK1 increase), most hits filed as activators; 0.2% of 410,000 active; AID 624263; active = well fitted activation curve with a large enough effect; inconclusive = small, poorly fitted or top-dose-only effect; cell line not stated here; note: % of control where 0% means no effect; nearly all actives have a fitted effect of over 65% in size
#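 Cells are seeded, rested 12 hours, then given compound at five concentrations or DMSO for 24 hours. After fixation, blocking and antibody staining, PINK1 amount and mitochondrial localization are scored; CCCP serves as control.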
# MCF10A rerep: DNA re-replication induction in MCF 10a cells; MCF 10A DNA re-replication, Hoechst nuclear intensity, 48 h; Potency, µM (titrated, usually from 46.1 µM), for inactives: top-dose activity, positive = re-replication, usual class: activators; 2.9% of 350,000 active; AID 624296; note: % of control where 0% means no effect; nearly all actives have a fitted effect of over 50% in size
# KB-V1 MDR tox: kills drug-selected multidrug resistant KB-V1 cells | KB-V1 MDR cells viability, CellTiter-Glo, 72 h | Potency, µM (series often up to 46.1 µM), actives largely listed as cytotoxic | 3.4% of 400,000 active | AID 1347076; note: % is set by controls: 0 for no effect and ±100 for the full control effect; nearly all actives have a fitted effect of over 60% in size
#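 Cells of the MDR subline KB-V1 are plated, dosed with compound at multiple concentrations, and incubated 72 h at 37 degrees C; CellTiter-Glo is then added and luminescence read after 10 min.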
# Numbers without * were called inactive; i = inactive; ? = inconclusive; · = not tested or not shown; ! = not confirmed by another sample; [ ] = remark or other dose. Unless noted, calls come from the whole dose curve; as a rule, active = well fitted curve in the direction sought with a large enough effect; inconclusive = small, poorly fitted or top-dose-only effect, or another doubt; inactive = no such curve, though single readings can be large; an effect the other way counts as inactive or inconclusive. Potency is the fitted concentration of half-maximal effect.
SMILES,KB-3-1 tox,SW480 rerep,PINK1 expr mod,MCF10A rerep,KB-V1 MDR tox
COc1ccc(-c2ccc3oc(-c4ccsc4)cc(=O)c3c2)cn1,i,2.9µM*,0%,1%,i
COc1ccccc1CC(=O)Nc1ccc2nc(Nc3cccc(Cl)c3)cc(C)c2c1,i,·,2%,·,i
Oc1ccc(NCc2cccc(OCc3ccc(F)cc3)c2)cc1,i,2%,3%,?,i
COc1ccc(C(=O)NCCc2nnc3ccc(SCC(=O)NCCc4ccc(OC)c(OC)c4)nn23)cc1,i,21%,-1%,-13%,i
C=C(C)Cn1c(-c2ccccc2)nc2ccccc21,i,3%,2%,14%,?
CS(=O)(=O)N(CC(=O)Nc1ccc(C(N)=O)cc1)C1CCCCC1,i,-4%,1%,-2%,i
Cc1ccc2nc(-c3ccc(SCC(=O)Nc4nc(C)cs4)nc3)[nH]c2c1,?,8%,?,?,i
Cc1ccc(N=C2SC(C(=O)Nc3ccc(OC(F)(F)F)cc3)C(N)=C2C(=O)Nc2c(C)cc(C)cc2C)cc1 (configuration not stated),?,12%,-3%,3.7µM*,?
Cc1c(C(=O)NCc2ccoc2)oc2ccc3c(c12)C(=O)CC(C)(C)O3,i,4%,3%,?,18µM*
COc1ccc(/C=N/NC(=O)c2sccc2C)c2ccccc12,i,?,7%,12µM*,i
CC(C)N(Cc1nc(-c2ccc(Cl)cc2)no1)C(=O)c1ccco1,?,·,3%,·,i
COc1ccc(S(=O)(=O)N2CCSC2c2ccccc2)cc1 (configuration not stated),?,8%,5%[38.3 µM],?,23µM*
CC1=C(C(=O)OCc2ccccc2)N2C(=O)[C@@H](NC(=O)OCc3ccccc3)[C@H]2SC1,i,·,·,·,?
CCc1nn(C(C)C(=O)N2CCN(Cc3ccccc3)CC2)c(=O)c2cc3occc3n12 (configuration not stated),i,1%,-3%,-4%,i
COc1cccc(-c2oc3c(c2C(=O)OCCN(C)C)C(O)CCC3)c1 (configuration not stated),i,·,-1%,·,?
CCOCCCNC(=O)c1cc2c(=O)n(CC)c3ccccc3c2s1,?,?,10%,23µM*,i
CCCCNC(=O)c1cc2c(-c3ccc(Cl)cc3)nn(C)c2s1,i,3%,5%,?,i
CCOc1ccccc1NC(=O)CSc1nc2nc(-c3cccs3)cc(C(F)(F)F)c2c(=O)[nH]1,i,-4%,3%,16µM*,i
Clc1ccc(-c2nc3ccncc3[nH]2)cc1,?,-13%,-2%,2%,18µM*
CCc1nnc(NC(=O)CCC(=O)NCc2ccc(OC)cc2)s1,i,-22%,-1%,2%,i
OCc1nc2ccccc2n1Cc1ccc(Cl)cc1,i,1%,0%,2%,i
CCCCCCCCCCN(CCCCCCCCCC)c1ccccc1,i,·,0%,·,i
Cc1nc(SCc2nc3ccccc3[nH]2)c2oc3ccccc3c2n1,i,0%,0%,?,i
CCN1CCS/C1=C/C=C/C1=[N+](CC)CCS1,?,3%,16µM*,9%,i
O=C(CSc1ccc(-c2ccco2)nn1)Nc1ccccc1,i,-11%,2%,0%,18µM*
CS(=O)(=O)N(CC(=O)N1CCN(Cc2ccc3c(c2)OCO3)CC1)C1CCCCC1,i,-6%,1%,-5%,21µM*
c1ccc(-c2nn(-c3ccccc3)[n+](-c3ccccc3)n2)cc1,7.3µM*,9%,0%,12%,i
COc1cccc(NC(=O)c2cc(-c3ccco3)nc3ccccc23)c1,i,23%,21%,3%,?
Cc1ccc(CN(CC(=O)N/N=C/c2ccccc2[N+](=O)[O-])S(=O)(=O)c2ccc(C)cc2)cc1,i,18%,0%,5%,i
